The source of these data is the supplement of paper PMC6522484.

Test [1] deals with DLD1. Kind of test: cell viability (CellTiter-Glo) relative to plate median (fraction of plate median); higher = more viable cells. The settings on record: 5 µM; treatment time 24 h; reporter: 7TFP. A digest of the protocol: (§1)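 Colorectal cancer lines with stably integrated lentiviral TCF/Wnt firefly luciferase reporters received library compounds at a final 5 µM, 24 h after seeding into 384-well plates, for a 24 h exposure. Reported figures are plate-median-normalised firefly luciferase or CellTiterGlo luminescence per well. They average two independent replicates.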

In a further test the test system is HCT116. Described as above. The settings on record: 5 µM; treatment time 24 h; reporter: TCF4/Wnt. In a few lines: as §1
Test [2] deals with SW480. The test is described as above. The settings on record: 5 µM; treatment time 24 h; reporter: 7TFP. A digest of the protocol: as §1
Test [3] deals with DLD1. Kind of test: TCF/Wnt firefly luciferase reporter signal relative to plate median (fraction of plate median); higher = higher Wnt reporter signal. The settings on record: 5 µM; treatment time 24 h; reporter: 7TFP. A digest of the protocol: as §1
(In a reporter assay the amount or activity of a reporter protein is the signal.)

Test [4] has as its system SW480. The test is described as above. The settings on record: 5 µM; treatment time 24 h; reporter: 7TFP. In a few lines:
as §1

± gives the standard deviation of the averaged measurements.

For the molecule `CC(=O)C1CCC2C3CCC4C[C@H](O)CCC4(C)C3C[C@H](O)C12C` (stereo partly drawn) [DIHYDROXY (3alpha,12alpha)PREGNAN-20-ONE], the cell viability in the test on DLD1 [1] turned out to be 1.01 ± 0.042; in the test on HCT116, 1.12 ± 0.13; in the test with SW480 [2], 1.1 ± 0.064. Also, the “TCF/Wnt firefly luciferase reporter signal” value in the test with DLD1 [3] was 0.9925 ± 0.0064; in the test on SW480 [4], 0.9855 ± 0.0021.

For the molecule `C[C@H]1O[C@@H](O[C@H]2[C@@H](O)C[C@H](O[C@H]3[C@@H](O)C[C@H](O[C@H]4CC[C@@]5(C)[C@H](CC[C@@H]6[C@@H]5CC[C@]5(C)[C@@H](C7=CC(=O)OC7)[C@@H](O)C[C@]65O)C4)O[C@@H]3C)O[C@@H]2C)C[C@H](O)[C@@H]1O`, the cell viability was 0.632 ± 0.13 in the test on DLD1 [1], 0.649 ± 0.21 in the test on HCT116 and 0.765 ± 0.11 with SW480 [2]. The “TCF/Wnt firefly luciferase reporter signal” value in the test on DLD1 [3] is 0.611 ± 0.61; with SW480 [4], 0.685 ± 0.25.

For the molecule `CC[C@@]1(O)C[C@H](O[C@H]2C[C@H](N(C)C)[C@H](O)[C@H](C)O2)c2c(cc3c(c2O)C(=O)c2c(O)ccc(O)c2C3=O)[C@H]1C(=O)OC`, the values for the cell viability with DLD1 [1], in the test with HCT116 and with SW480 [2] were 0.893 ± 0.075, 0.548 ± 0.029 and 1.05 ± 0.042, respectively. The “TCF/Wnt firefly luciferase reporter signal” value with DLD1 [3] was determined as 0.569 ± 0.068; in the test on SW480 [4], 0.711 ± 0.016.

With `C/C(=C\c1csc(C)n1)[C@@H]1C[C@@H]2O[C@@H]2CCC[C@H](C)[C@H](O)[C@@H](C)C(=O)C(C)(C)[C@@H](O)CC(=O)O1` [Epothilone A], the cell viability in the test on DLD1 [1] worked out at 1.09 ± 0.021; with HCT116, 0.464 ± 0.073; in the test with SW480 [2], 1.14 ± 0.099. The “TCF/Wnt firefly luciferase reporter signal” value came out at 0.732 ± 0.076 with DLD1 [3] and 0.8595 ± 0.0078 with SW480 [4].

With `C=C[C@H]1CN2CC[C@H]1C[C@@H]2[C@@H](O)c1ccnc2ccccc12`, the cell viability was 1.02 ± 0.055 with DLD1 [1], 0.963 ± 0.021 with HCT116 and 0.984 ± 0.023 with SW480 [2]. In addition, the entries for the “TCF/Wnt firefly luciferase reporter signal” value in the test with DLD1 [3] and in the test on SW480 [4] were 1.03 ± 0.028 and 0.926 ± 0.014, respectively.

On to `C=CCN1CC[C@]23c4c5ccc(O)c4O[C@H]2C(=O)CC[C@@]3(O)[C@H]1C5`, for which the cell viability in the test with DLD1 [1] amounted to 1.04 ± 0.05; with HCT116 it was 0.936 ± 0.011; with SW480 [2], 1.08 ± 0.014. Besides, the “TCF/Wnt firefly luciferase reporter signal” value was determined as 0.959 ± 0.011 in the test with DLD1 [3] and 0.918 ± 0.019 in the test with SW480 [4].

Regarding `CCOC(=O)c1cncn1[C@H](C)c1ccccc1`, the cell viability in the test on DLD1 [1] was determined as 1.04 ± 0.035; with HCT116, 0.987 ± 0.018; in the test on SW480 [2] it was 0.9905 ± 0.0078. In addition, the results for the “TCF/Wnt firefly luciferase reporter signal” value with DLD1 [3] and in the test with SW480 [4] were 0.965 ± 0.013 and 0.995 ± 0.022, respectively.

`CC1=CC(=O)c2c(O)cccc2C1=O`: the results for the cell viability in the test on DLD1 [1], in the test on HCT116 and in the test on SW480 [2] were 0.0607 ± 0.019, 0.229 ± 0.24 and 0.404 ± 0.51, respectively. Besides, the “TCF/Wnt firefly luciferase reporter signal” value worked out at 0.0412 ± 0.032 in the test on DLD1 [3] and 0.157 ± 0.19 in the test with SW480 [4].

For `CNC(C)[C@H](O)c1ccccc1` (stereo not given in full), the values for the cell viability in the test on DLD1 [1], with HCT116 and in the test with SW480 [2] were 0.976 ± 0.063, 0.917 ± 0.0099 and 1.02 ± 0.03, respectively. The “TCF/Wnt firefly luciferase reporter signal” value in the test on DLD1 [3] worked out at 0.978 ± 0.2; in the test with SW480 [4] it was 1 ± 0.095.

As to `CC(=O)Nc1cc([As](=O)(O)O)ccc1O`, the results for the cell viability in the test with DLD1 [1], in the test on HCT116 and in the test with SW480 [2] were 1.04 ± 0.064, 0.994 ± 0.023 and 1.02, respectively. Also, the “TCF/Wnt firefly luciferase reporter signal” value was 1.13 ± 0.085 in the test on DLD1 [3] and 0.973 ± 0.038 in the test on SW480 [4].

Take `COc1ccc(O)c2c(=O)c3c(OC)cc4c(c3oc12)C1C=COC1O4` (stereo not given): the cell viability with DLD1 [1] was found to be 1.06 ± 0.057; in the test on HCT116 it was 1.03 ± 0.057; in the test with SW480 [2], 1.02 ± 0.028. In addition, the “TCF/Wnt firefly luciferase reporter signal” value with DLD1 [3] worked out at 1.01 ± 0.11; in the test on SW480 [4], 0.999 ± 0.044.

For the molecule `C=C(C)[C@H]1Cc2c(ccc3c2O[C@@H]2COc4cc(OC)c(OC)cc4[C@@H]2C3=O)O1`, the cell viability with DLD1 [1] is 0.851 ± 0.054; in the test with HCT116, 0.637 ± 0.11; in the test with SW480 [2], 1.01 ± 0.05. In addition, the entries for the “TCF/Wnt firefly luciferase reporter signal” value in the test on DLD1 [3] and in the test on SW480 [4] were 0.738 ± 0.04 and 0.753 ± 0.17, respectively.

As to `C=C1C2CC[C@@]3(C)[C@H](c4ccoc4)OC(=O)C[C@]13O[C@H]1CC(=O)C(C)(C)[C@H](C(OC(C)=O)C(=O)OC)[C@@]21C` (stereo not given in full), the cell viability in the test with DLD1 [1] worked out at 1.025 ± 0.0071; in the test with HCT116, 1.13 ± 0.057; with SW480 [2] it was 1 ± 0.014. In addition, the “TCF/Wnt firefly luciferase reporter signal” value in the test with DLD1 [3] was found to be 1.16 ± 0.057; in the test on SW480 [4], 0.826 ± 0.048.

`CCC[C@H]1CCCCN1`: the results for the cell viability with DLD1 [1], in the test on HCT116 and with SW480 [2] were 1.01 ± 0.021, 0.936 ± 0.046 and 0.983 ± 0.039, respectively. In addition, the “TCF/Wnt firefly luciferase reporter signal” value was 1.04 with DLD1 [3] and 1.05 ± 0.087 with SW480 [4].
